PubChem BioAssay (NCATS)
Results filed as inconclusive are left out. Where a call stands in place of a potency, no number is given. Activity calls are given as the source filed them. Unless noted, calls come from the whole dose curve; as a rule, active = well fitted curve in the direction sought with a large enough effect; inconclusive = small, poorly fitted or top-dose-only effect, or another doubt; inactive = no such curve, though single readings can be large; an effect the other way counts as inactive or inconclusive.

How the values were obtained:
[1] = biological target: T1, Hexokinase-4 (Homo sapiens) + Glucokinase regulatory protein (Homo sapiens) (UniProt P35557+Q14397); experiment: qHTS assay for inhibitors of recombinant human GCK-GKRP interaction: Diaphorase-coupled assay (AID 743205)
Summary of the method: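 A kinetic fluorescence read (Ex 525/Em 590 nm, every minute for 30 minutes) tracked resorufin from a G6PDH-diaphorase coupled GCK reaction. It contained 10 nM GST-GCK, 10 nM FLAG-GKRP, 5 mM glucose, 0.4 mM ATP in Hepes pH 7.6. Normalized to with/without-enzyme DMSO controls.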

[2] = biological target: T1, Hexokinase-4 (Homo sapiens) + Glucokinase regulatory protein (Homo sapiens); experiment: qHTS assay for inhibitors of recombinant human GCK-GKRP interaction: HTRF assay (AID 743207)
Summary of the method: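 After 60 min equilibration at room temperature with anti-FLAG XL665 and anti-GST antibodies, FRET ratio (665/615 nm, excitation 320 nm) was read. Proteins: GST-GCK and FLAG-GKRP, each 5 nM, plus 2 uM S6P, pH 7.1 buffer; GCK-free wells define minimum signal.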

[3] = qHTS Assay for Identifying Gametocytocidal Compounds (AID 743244);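 note: actives lower the fluorescent signal which means gametocytes are killed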; settings: P. falciparum 3D7 stage III-V gametocytes, alamarBlue, 72 h; max response: stronger effect = lower value
Summary of the method: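 Compounds are pinned into medium, gametocytes (stage III–V, 3D7, 20,000 cells/well) added, and plates held 72 h at 37 °C in 5% CO2. AlamarBlue follows for 24 h before fluorescence reading.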

[4] = qHTS assay for measurement of the activity of small molecule inhibitors on Zika virus induced Caspase-3 activity in human iPSC derived neural progenitor cells (hNPCs) (AID 1224857); note: nearly all actives have a fitted effect of over 65% in size
Summary of the method: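 Pretreat hNPCs with compound 1 h; infect ZIKV 2 FFU/cell; 6 h 37 C, 5% CO2; Caspase-Glo 3/7, 30 min RT; luminescence; normalize to no-virus and virus-only wells.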

[5] = qHTS assay for measurement of the activity of small molecule inhibitors on Zika virus induced Caspase-3 activity in human astrocytoma cells (AID 1224859)
Summary of the method: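 Human SNB-19 astrocytoma cells in RPMI 1640 with 10% FBS receive compound one hour ahead of Zika virus at 2 FFU/cell. After 6 h infection, caspase-3/7 activity is detected by Caspase-Glo luminescence.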

[6] = Natriuretic polypeptide receptor (hNpr1) antagonism - Pilot counterscreen GloSensor control cell line (AID 1347045; calls by dose curve; note: potency is the fitted concentration of half-maximal effect)
Summary of the method: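 HEK293 cGMP GloSensor cells preloaded 2 h with 2% GloSensor reagent, then compound 30 min before baseline luminescence read. Stimulated with 50 uM sodium nitroprusside, 20 min at room temperature, then read again; counterscreen for Npr1 antagonism.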

[7] = biological target: Atrial natriuretic peptide receptor 1 (Homo sapiens) (UniProt P16066); experiment: Natriuretic polypeptide receptor (hNpr1) antagonism - Pilot screen (AID 1347049; calls by dose curve;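 note: agonist-evoked cGMP luminescence read 20 min after hNppA addition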)
Summary of the method: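 HEK293 cells expressing hNpr1 and GloSensor cGMP luciferase, 1500/well, loaded with 2% GloSensor reagent 2 h, compound 30 min at room temperature; luminescence read before and 20 min after 0.1 nM hNppA stimulation.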

[8] = biological target: Atrial natriuretic peptide receptor 2 (Homo sapiens) (UniProt P20594); experiment: Natriuretic polypeptide receptor (hNpr2) antagonism - Pilot subtype selectivity assay (AID 1347050; calls by dose curve; note: potency is the fitted concentration of half-maximal effect)
Summary of the method: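 HEK293 cells expressing hNpr2 and a GloSensor cGMP luciferase sensor, 1500/well, preloaded 2 h with 2% GloSensor reagent, compound 30 min, then 1 nM hNppC for 20 min. Antagonism from luminescence after versus baseline pre-read; LOPAC in 1:5 titrations.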

[9] = biological target: T1, Hexokinase-4 (Homo sapiens) + Glucokinase regulatory protein (Homo sapiens); experiment: qHTS assay for inhibitors of recombinant human GCK-GKRP interaction: ADP-Glo assay (AID 743206)
Summary of the method: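 GST-GCK and FLAG-GKRP (15 nM each in the dispensed mix, with 2 uM S6P) react with 0.4 mM ATP and 5 mM glucose (final) in Hepes pH 7.6 for 60 min at room temperature. ADP is measured by ADP-Glo luminescence.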

[10] = qHTS assay for cell viability of HEK293 cells (AID 743288); settings: ATP luminescence (CellTiter-Glo), 18 h; max response: stronger effect = lower value; note: nearly all actives have a fitted effect of over 50% in size
Summary of the method: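 Total intracellular ATP, measured with a luciferase-coupled reagent, indicates the number of viable HEK293 cells. Exposure to test chemicals lasts 18 h at 37 C in 1,536-well format at 2,000 cells/well.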

[11] = qHTS assay for cell viability of the p53RE-bla HCT-116 cell line (AID 743292); note: nearly all actives have a fitted effect of over 55% in size; note: potency is the fitted concentration of half-maximal effect
Summary of the method: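 CellSensor p53RE-bla HCT-116 cells, 4,000/well, preincubated 5 h at 37 C, then exposed to compounds in DMSO for 16 h at 37 C. Viability read as CellTiter-Glo luminescence (intracellular ATP) after 30 min at room temperature.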

[12] = qHTS profiling of the MIPE4 collection as inhibitors of Plasmodium falciparum (3D7) proliferation (AID 743344; call rule not given here); settings: P. falciparum 3D7 in erythrocytes, SYBR Green DNA fluorescence, 72 h; at 28.5 µM (top of the series)
Summary of the method: (§1)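 Erythrocytes infected with P. falciparum (0.3% parasitemia, 2.5% hematocrit) incubated with compounds 72 h at 37 C, 5% CO2. Lysis with saponin/Triton buffer containing SYBR Green I, overnight at room temperature in the dark; DNA fluorescence (485/535 nm) normalised to 0.29 uM artemisinin and DMSO.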

[13] = qHTS profiling of the MIPE4 collection as inhibitors of Plasmodium falciparum (DD2) proliferation (AID 743345; call rule not given here); settings: P. falciparum Dd2 in erythrocytes, SYBR Green DNA, 72 h; at 28.5 µM (top of the series)
Summary of the method: as §1

[14] = qHTS profiling of the MIPE4 collection as inhibitors of Plasmodium falciparum (DD2) proliferation (Rep 2) (AID 743346; call rule not given here); settings: P. falciparum Dd2 in erythrocytes, SYBR Green DNA, 72 h; at 28.5 µM (top of the series)
Summary of the method: as §1

[15] = qHTS profiling of the MIPE4 collection as inhibitors of Plasmodium falciparum (HB3) proliferation (AID 743347; call rule not given here); settings: P. falciparum HB3 in erythrocytes, SYBR Green DNA, 72 h; at 28.5 µM (top of the series)
Summary of the method: as §1

Chain of Atrial natriuretic peptide receptor 1 (Homo sapiens) (P16066 whole entry, looked up): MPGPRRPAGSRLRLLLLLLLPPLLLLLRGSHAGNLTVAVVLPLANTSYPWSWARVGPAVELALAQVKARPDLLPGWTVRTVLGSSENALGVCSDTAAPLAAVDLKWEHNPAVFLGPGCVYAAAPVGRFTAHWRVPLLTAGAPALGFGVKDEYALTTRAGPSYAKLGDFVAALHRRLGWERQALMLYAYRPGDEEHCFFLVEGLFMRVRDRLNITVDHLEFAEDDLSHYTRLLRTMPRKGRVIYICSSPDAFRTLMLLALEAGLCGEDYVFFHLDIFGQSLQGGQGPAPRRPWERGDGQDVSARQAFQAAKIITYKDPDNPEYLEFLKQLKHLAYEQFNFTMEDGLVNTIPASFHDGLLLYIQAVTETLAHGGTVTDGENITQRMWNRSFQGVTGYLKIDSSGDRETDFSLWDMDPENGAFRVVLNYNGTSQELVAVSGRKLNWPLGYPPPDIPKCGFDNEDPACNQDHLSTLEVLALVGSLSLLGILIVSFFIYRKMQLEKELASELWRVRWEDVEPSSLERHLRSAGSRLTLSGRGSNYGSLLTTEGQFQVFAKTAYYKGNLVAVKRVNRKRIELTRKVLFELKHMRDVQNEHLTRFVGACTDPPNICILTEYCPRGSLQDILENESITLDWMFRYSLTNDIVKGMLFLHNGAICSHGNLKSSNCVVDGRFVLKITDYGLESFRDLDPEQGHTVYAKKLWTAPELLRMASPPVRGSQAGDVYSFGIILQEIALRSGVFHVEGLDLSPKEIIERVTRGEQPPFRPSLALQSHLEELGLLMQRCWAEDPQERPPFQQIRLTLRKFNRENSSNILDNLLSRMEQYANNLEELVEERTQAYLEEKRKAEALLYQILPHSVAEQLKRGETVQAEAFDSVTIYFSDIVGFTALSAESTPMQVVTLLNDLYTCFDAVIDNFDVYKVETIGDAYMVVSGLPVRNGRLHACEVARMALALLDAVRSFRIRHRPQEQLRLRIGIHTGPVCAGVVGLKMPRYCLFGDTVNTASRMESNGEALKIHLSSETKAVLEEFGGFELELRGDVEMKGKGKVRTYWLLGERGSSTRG
T1 sequence (P35557 whole entry, looked up): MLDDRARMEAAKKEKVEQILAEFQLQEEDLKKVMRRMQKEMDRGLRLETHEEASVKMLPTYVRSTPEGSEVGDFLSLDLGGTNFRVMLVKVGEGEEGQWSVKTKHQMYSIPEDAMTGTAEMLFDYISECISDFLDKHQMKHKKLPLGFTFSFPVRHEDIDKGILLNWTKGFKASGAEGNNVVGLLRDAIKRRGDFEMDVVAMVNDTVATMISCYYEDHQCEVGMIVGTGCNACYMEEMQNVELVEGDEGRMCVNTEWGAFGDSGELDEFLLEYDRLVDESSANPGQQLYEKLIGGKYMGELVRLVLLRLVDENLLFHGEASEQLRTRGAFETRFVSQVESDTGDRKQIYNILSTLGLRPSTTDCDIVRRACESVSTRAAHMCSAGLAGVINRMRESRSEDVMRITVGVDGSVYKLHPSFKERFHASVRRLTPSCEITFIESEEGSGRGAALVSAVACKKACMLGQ
T1 sequence (Q14397 whole entry, looked up): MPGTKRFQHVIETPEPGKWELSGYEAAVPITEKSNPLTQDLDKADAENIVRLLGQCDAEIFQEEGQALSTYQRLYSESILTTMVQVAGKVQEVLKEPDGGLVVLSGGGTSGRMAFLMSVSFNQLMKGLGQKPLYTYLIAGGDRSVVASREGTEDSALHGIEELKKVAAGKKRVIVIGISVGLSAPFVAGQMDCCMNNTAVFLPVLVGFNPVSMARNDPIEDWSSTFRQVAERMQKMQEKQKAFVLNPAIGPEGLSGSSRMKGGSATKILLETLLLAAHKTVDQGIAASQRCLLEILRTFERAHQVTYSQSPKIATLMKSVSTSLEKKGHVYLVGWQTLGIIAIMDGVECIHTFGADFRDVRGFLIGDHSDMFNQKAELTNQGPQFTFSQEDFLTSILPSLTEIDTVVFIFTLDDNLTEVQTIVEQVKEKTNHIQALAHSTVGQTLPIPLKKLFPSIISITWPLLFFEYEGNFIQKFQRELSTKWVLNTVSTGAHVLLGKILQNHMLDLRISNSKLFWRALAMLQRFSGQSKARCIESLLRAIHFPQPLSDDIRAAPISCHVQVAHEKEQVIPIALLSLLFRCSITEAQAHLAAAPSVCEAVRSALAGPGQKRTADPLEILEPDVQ
Chain of Atrial natriuretic peptide receptor 2 (Homo sapiens) (P20594 whole entry, looked up): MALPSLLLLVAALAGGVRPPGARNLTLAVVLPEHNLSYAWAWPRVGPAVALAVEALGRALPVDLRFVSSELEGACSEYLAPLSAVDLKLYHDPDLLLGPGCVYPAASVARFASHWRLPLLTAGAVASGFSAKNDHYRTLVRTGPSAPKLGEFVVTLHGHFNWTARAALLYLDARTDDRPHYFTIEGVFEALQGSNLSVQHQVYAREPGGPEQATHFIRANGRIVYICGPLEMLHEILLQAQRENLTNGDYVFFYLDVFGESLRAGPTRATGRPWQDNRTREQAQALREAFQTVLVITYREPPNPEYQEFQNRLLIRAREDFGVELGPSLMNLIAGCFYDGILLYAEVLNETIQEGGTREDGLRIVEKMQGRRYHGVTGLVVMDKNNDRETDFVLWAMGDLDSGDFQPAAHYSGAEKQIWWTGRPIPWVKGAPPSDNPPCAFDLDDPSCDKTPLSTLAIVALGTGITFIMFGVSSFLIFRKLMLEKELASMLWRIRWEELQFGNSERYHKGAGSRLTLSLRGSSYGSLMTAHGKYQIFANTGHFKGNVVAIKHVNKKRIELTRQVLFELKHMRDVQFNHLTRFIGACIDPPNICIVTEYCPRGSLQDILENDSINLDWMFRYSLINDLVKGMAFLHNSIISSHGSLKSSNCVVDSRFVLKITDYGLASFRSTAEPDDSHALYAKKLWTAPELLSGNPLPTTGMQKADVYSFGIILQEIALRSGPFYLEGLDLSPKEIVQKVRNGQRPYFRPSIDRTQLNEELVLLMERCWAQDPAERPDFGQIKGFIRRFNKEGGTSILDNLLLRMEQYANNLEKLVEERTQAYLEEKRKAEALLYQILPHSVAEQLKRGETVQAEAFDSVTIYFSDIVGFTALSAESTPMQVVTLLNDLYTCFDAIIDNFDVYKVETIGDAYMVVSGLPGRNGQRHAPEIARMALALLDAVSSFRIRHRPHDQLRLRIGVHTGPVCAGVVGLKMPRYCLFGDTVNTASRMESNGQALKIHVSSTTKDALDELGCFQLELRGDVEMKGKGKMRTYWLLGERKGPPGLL

Compound	Potency [1]	Potency [2]	max response [3]	Potency [4]	Potency [5]	Potency [6]	Potency [7]	Potency [8]	Potency [9]	max response [10]	Potency [11]	parasite growth, % of DMSO control [12]	parasite growth remaining, % of DMSO control (lower = more inhibition) [13]	parasite growth, % of control (lower = inhibition) [14]	growth, % of control [15]
Cn1c(=O)[nH]c2ncn(C)c2c1=O	inactive	inactive	2.01% (inactive)	inactive	inactive	inactive	inactive	inactive							
C=CC1(C)CC(=O)C2(O)C(C)(O1)C(OC(C)=O)C(O)C1C(C)(C)CCC(O)C12C (stereo unspecified)	inactive		15.4% (inactive)	inactive	inactive	inactive	inactive	inactive	inactive						
CCCCCCCCCCC(C)(C)C(=O)Nc1c(OC)cc(OC)cc1OC	inactive	inactive		inactive	inactive	inactive	inactive	inactive							
CC(N)=NCCCC[C@@H](N)C(=O)O	inactive		25.1% (inactive)	inactive	inactive	inactive	inactive	inactive	inactive						
N=C(N)SCCN	inactive		-1.63% (inactive)	inactive	inactive	inactive	inactive	inactive	inactive						
NC(=Nc1ccccc1)NC(=O)c1nc(Cl)c(N)nc1N	inactive		12.9% (inactive)	inactive	inactive	inactive	inactive	inactive	inactive						
Cc1cc(Cn2cnc3c2C[C@@H](C(=O)O)N(C(=O)C(c2ccccc2)c2ccccc2)C3)ccc1N	inactive	inactive	-5.22% (inactive)	inactive	inactive	inactive	inactive	inactive							
NC(C(=O)N[C@@H]1C(=O)N2C(C(=O)O)=C(Cl)CS[C@H]12)c1ccccc1 (stereo partly specified)	inactive	inactive	8.93% (inactive)	inactive	inactive	inactive	inactive	inactive							
NC(N)=NC(N)=Nc1ccccc1	inactive	inactive	28.5% (inactive)	inactive	inactive	inactive	inactive	inactive							
CC(C)C[C@H](NC(=O)C1OC1C(=O)O)C(=O)NCCCCN=C(N)N (stereo partly specified)	inactive		-4.29% (inactive)	inactive	inactive	inactive	inactive	inactive	inactive						
CC(N)(Cc1ccc(O)c(O)c1)C(=O)O (stereo unspecified)	inactive	inactive		inactive	inactive	inactive	inactive	inactive							
c1ccc2c(c1)CCC[C@H]2Nc1nc2ccccc2[nH]1	inactive	inactive	12.6% (inactive)	inactive	inactive	inactive	inactive	inactive							
O=c1onc2n1-c1cc(Br)ccc1OC2	inactive	inactive		inactive	inactive	0.131 µM (active)	inactive	inactive							
C[C@H](NC(=O)/C(C#N)=C/c1ccc(O)c(O)c1)c1ccccc1	inactive	inactive	-11% (inactive)	inactive	inactive	inactive	inactive	inactive							
CC(=O)C(C)=O	inactive	inactive		inactive	inactive	inactive	inactive	inactive	inactive	-4.3% (inactive)	inactive				
NS(=O)(=O)c1cccc2c1c([N+](=O)[O-])cc1nc(O)c(O)nc12	inactive	inactive		inactive	inactive	inactive	inactive	inactive							
CC#CCOC(=O)c1c(C)nc2sc3c(c2c1N)CCC(O)C3 (stereo unspecified)	inactive		-7.3% (inactive)	inactive	inactive	inactive	inactive	inactive	inactive						
CSc1nc(N)c2ncn([C@@H]3O[C@H](COP(=O)(O)OP(=O)(O)O)C(O)[C@H]3O)c2n1 (stereo partly specified)	inactive		18.1% (inactive)	inactive	inactive	inactive	inactive	inactive	inactive						
O=C(O)C1CCCNC1 (stereo unspecified)	inactive	inactive	20.9% (inactive)	inactive	inactive	inactive	inactive	inactive							

Compound	Potency [1]	Potency [2]	max response [3]	Potency [4]	Potency [5]	Potency [6]	Potency [7]	Potency [8]	Potency [9]	max response [10]	Potency [11]	parasite growth, % of DMSO control [12]	parasite growth remaining, % of DMSO control (lower = more inhibition) [13]	parasite growth, % of control (lower = inhibition) [14]	growth, % of control [15]
CCCCCCN(CCCCCC)C(=O)Cc1c(-c2ccc(F)cc2)[nH]c2ccccc12	inactive		19.7% (inactive)	inactive	inactive	inactive	inactive	inactive	inactive						
NC1CCN(O)C1=O (stereo unspecified)	inactive		19.4% (inactive)	inactive	inactive	inactive	inactive	inactive	inactive						
CCCC[C@@]1(C2CCCC2)Cc2cc(OCC(=O)O)c(Cl)c(Cl)c2C1=O	inactive	inactive		inactive	inactive	inactive	inactive	inactive							
N#Cc1cc2nc(O)c(O)nc2cc1[N+](=O)[O-]	inactive		15.6% (inactive)	inactive	inactive	inactive	inactive	inactive	inactive						
N[C@@H](Cc1c[nH]c2ccccc12)C(=O)O	inactive	inactive		inactive	inactive	inactive	inactive	inactive							
Cc1nc(N=Nc2ccc(S(=O)(=O)O)cc2S(=O)(=O)O)c(COP(=O)(O)O)c(C=O)c1O	inactive	inactive		inactive	inactive	inactive	inactive	inactive	inactive			98.1%	100%	213%	93.6%
CCCN(CCc1ccccc1)C1CCc2c(O)cccc2C1 (stereo unspecified)	inactive	inactive		inactive	inactive	inactive	inactive	inactive							
COc1ccc2c(c1)c(CC(=O)O)c(C)n2C(=O)c1ccccc1	inactive	inactive	11.3% (inactive)	inactive	inactive	inactive	inactive	inactive							
O=C(O)Cc1c[nH]c2ccc(O)cc12	inactive	inactive	-2.34% (inactive)	inactive	inactive	inactive	inactive	inactive	inactive						
O=C(OCCN1CCOCC1)C1(c2ccccc2)CCCCC1	inactive		16.2% (inactive)	inactive	inactive	inactive	inactive	inactive	inactive						
COC(=O)C1=C(C)NC(C)=C([N+](=O)[O-])C1c1ccccc1C(F)(F)F (stereo unspecified)	inactive		19.5% (inactive)	inactive	inactive	inactive	inactive	inactive	inactive						
CCCCCCCCCCCCCCSCC(=O)O	inactive		30.8% (inactive)	inactive	inactive	inactive	inactive	inactive	inactive	-15% (inactive)	inactive				
CC1=C(/C=C/C(C)=C/C=C/C(C)=C\C(=O)O)C(C)(C)CCC1										0.628% (inactive)	inactive				
C/C(=C\c1ccc(C(=O)O)cc1)c1ccc2c(c1)C(C)(C)CCC2(C)C										-16.6% (inactive)	39.8 µM (active)				
NC[C@@H]1O[C@H](c2ccccc2)Cc2c1ccc(O)c2O		inactive		inactive	inactive	inactive		inactive	inactive						
Cc1nc2c(OCc3ccccc3)cccn2c1CC#N	inactive	inactive		inactive	inactive	inactive		inactive	inactive						
C=C1C(=O)O[C@@H]2[C@H]3O[C@]3(C)CCC=C(C)CC[C@@H]12		inactive		inactive	inactive	18.5 µM (active)		11.7 µM (active)	inactive						
CC(N)(C(=O)O)c1ccc(C(=O)O)cc1 (stereo unspecified)	inactive	inactive	12% (inactive)	inactive	inactive	inactive		inactive	inactive						
